Screens as filed in PubChem BioAssay.
HT1080 IDH1KD tx: kills HT-1080 cells with IDH1 knockdown | HT-1080 IDH1 knockdown viability, ATP luminescence, 48 h | actives 2% (n = 360,000) | Potency, µM (titrated, usually from 46.1 µM), actives largely listed as cytotoxic
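HT-1080-IDH1KD cells (IDH1 knocked down), 750/well in RPMI with 5% FBS, treated with compound 48 h at 37 degrees C. Viability by CellTiter-Glo luminescence, normalised to DMSO and no-cell wells; concentration-response curves classed.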
DT40 TDP1 no CPT: qHTS for Inhibitors of human tyrosyl-DNA phosphodiesterase 1 (TDP1): qHTS in cells in absence of CPT | DT40 Tdp1-/- hTDP1 cells, no CPT, ATP luminescence, 48 h | actives 15% (n = 420,000) | Potency, µM (titrated, usually from 46.2 µM), most hits filed as inhibitors; note: nearly all actives have a fitted effect of over 55% in size
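Chicken DT40 Tdp1-/- cells stably complemented with human TDP1 were seeded at 400 cells/well with DMSO in place of 20 nM camptothecin. After compound pinning, cells grew at least 48 hr at 37 °C; viability read by CellTiter-Glo luminescence.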
IL-1B inflam inh: inhibitors of inflammasome signaling (IL-1 beta secretion) | actives 4.7% (n = 360,000) | activity change, % at 57.5 µM | THP-1 LPS/ATP IL-1B secretion, AlphaLISA, 16 h; stronger effect = lower value; in the data active = activity change below about -50%; inconclusive = mostly about -30% to -49%
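THP-1 cells pretreated 1 hr with compounds (up to 57.5 uM final), then stimulated with LPS (250 ng/mL final) plus ATP (1.25 mM final); secreted IL-1B measured by AlphaLISA after 16 hr, decreased signal indicating inhibition.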
HT1080-NT tox: kills 2HG-producing HT-1080-NT fibrosarcoma cells; HT-1080-NT fibrosarcoma viability, CellTiter-Glo ATP luminescence, 48 h; AID 686970; actives 1.6% (n = 360,000); Potency, µM (series often up to 46.1 µM), hits mostly cytotoxic;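 note: NT is the 2HG producing partner of a matched IDH1 knockdown line; nearly all actives have a fitted effect of over 55% in size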
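Read-out is CellTiter-Glo luminescence after 10 minutes at room temperature, following 48 hours' compound treatment of HT-1080-NT cells (750 cells/well, RPMI, 5% FBS, 37 degrees C).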
TDP1 cell CPT: growth inhibition of DT40 Tdp1-/-;hTDP1 cells with camptothecin (screen for TDP1 inhibitors); chicken DT40 Tdp1-/-;hTDP1 cells + 20 nM CPT, ATP luminescence, 48 h; Potency, µM (doses to about 46.2 µM), hits mostly inhibitors; actives 12% (n = 420,000); note: nearly all actives have a fitted effect of over 55% in size
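Chicken DT40 Tdp1-/- cells stably complemented with human TDP1 were seeded at 400 cells/well in medium containing 20 nM camptothecin, exposed to pin-transferred compounds, and grown at 37 °C for at least 48 hr. Viability was read as ATP luminescence.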
Each line names hits and unclear results; the compound was inactive in the other large screens. Most compounds without a hit are left out; they make up all but 19% or so of the library. Unless noted, calls come from the whole dose curve; as a rule, active = well fitted curve in the direction sought with a large enough effect; inconclusive = small, poorly fitted or top-dose-only effect, or another doubt; inactive = no such curve, though single readings can be large; an effect the other way counts as inactive or inconclusive.

COC(=O)c1c(Cl)c2n3ccccc3c(C)c(-c3ccccc3)c-2c1C(=O)OC	DT40 TDP1 no CPT 23µM, TDP1 cell CPT inconclusive
C=CC[C@H](CC(=O)N(CCO)Cc1ccccc1)C(=O)N[C@H](COC(=O)[C@H](CC=C)CC(=O)OC(C)(C)C)Cc1c[nH]c2ccccc12	HT1080 IDH1KD tx inconclusive, DT40 TDP1 no CPT inconclusive, IL-1B inflam inh -60, HT1080-NT tox inconclusive, TDP1 cell CPT inconclusive
Cc1cc(C)cc(NC(=O)c2sc3nc4n(c(=O)c3c2C)N=C(c2ccc(F)cc2)CS4)c1	none (no result: HT1080 IDH1KD tx, IL-1B inflam inh, HT1080-NT tox)
O=C(COc1ccc(Br)cc1CO)Nc1ccc(F)cc1	none
Cc1ccc(Sc2ccc(/C=C3/C(=O)NN(c4ccccc4)C3=O)o2)cc1	DT40 TDP1 no CPT 16.4µM, TDP1 cell CPT inconclusive
CN(C(=O)C1CCCN1S(=O)(=O)c1ccc(Cl)cc1)c1ccccc1 (stereo unspecified)	none
COC(=O)N1CCC2(CCN(C(=O)Nc3cccc(F)c3)CC2)CC1	DT40 TDP1 no CPT inconclusive (no result: HT1080 IDH1KD tx, IL-1B inflam inh, HT1080-NT tox)
Cc1ccc(C(=O)NCCNC(=O)COc2ccccc2Cl)cn1	none
